Reference: the supplement of paper PMC11732987, “Enantioselective OTUD7B fragment discovery through chemoproteomics screening and high-throughput optimisation” (Communications Chemistry, 2025)

Columns and labels:
Assay in all cases: log2 ratio of Biotin-Ahx-Ub-VS probe labelling (fragment/DMSO); higher = less target engagement (more negative = stronger competition), active = hit call of the paper (q ≤ 0.05, log2 ratio ≤ -1)
Settings in all cases: compound concentration: 200 uM; treatment time: 3 h
[1] = biological target: T1, USP19 (UniProt O94966)
T1 sequence (whole entry): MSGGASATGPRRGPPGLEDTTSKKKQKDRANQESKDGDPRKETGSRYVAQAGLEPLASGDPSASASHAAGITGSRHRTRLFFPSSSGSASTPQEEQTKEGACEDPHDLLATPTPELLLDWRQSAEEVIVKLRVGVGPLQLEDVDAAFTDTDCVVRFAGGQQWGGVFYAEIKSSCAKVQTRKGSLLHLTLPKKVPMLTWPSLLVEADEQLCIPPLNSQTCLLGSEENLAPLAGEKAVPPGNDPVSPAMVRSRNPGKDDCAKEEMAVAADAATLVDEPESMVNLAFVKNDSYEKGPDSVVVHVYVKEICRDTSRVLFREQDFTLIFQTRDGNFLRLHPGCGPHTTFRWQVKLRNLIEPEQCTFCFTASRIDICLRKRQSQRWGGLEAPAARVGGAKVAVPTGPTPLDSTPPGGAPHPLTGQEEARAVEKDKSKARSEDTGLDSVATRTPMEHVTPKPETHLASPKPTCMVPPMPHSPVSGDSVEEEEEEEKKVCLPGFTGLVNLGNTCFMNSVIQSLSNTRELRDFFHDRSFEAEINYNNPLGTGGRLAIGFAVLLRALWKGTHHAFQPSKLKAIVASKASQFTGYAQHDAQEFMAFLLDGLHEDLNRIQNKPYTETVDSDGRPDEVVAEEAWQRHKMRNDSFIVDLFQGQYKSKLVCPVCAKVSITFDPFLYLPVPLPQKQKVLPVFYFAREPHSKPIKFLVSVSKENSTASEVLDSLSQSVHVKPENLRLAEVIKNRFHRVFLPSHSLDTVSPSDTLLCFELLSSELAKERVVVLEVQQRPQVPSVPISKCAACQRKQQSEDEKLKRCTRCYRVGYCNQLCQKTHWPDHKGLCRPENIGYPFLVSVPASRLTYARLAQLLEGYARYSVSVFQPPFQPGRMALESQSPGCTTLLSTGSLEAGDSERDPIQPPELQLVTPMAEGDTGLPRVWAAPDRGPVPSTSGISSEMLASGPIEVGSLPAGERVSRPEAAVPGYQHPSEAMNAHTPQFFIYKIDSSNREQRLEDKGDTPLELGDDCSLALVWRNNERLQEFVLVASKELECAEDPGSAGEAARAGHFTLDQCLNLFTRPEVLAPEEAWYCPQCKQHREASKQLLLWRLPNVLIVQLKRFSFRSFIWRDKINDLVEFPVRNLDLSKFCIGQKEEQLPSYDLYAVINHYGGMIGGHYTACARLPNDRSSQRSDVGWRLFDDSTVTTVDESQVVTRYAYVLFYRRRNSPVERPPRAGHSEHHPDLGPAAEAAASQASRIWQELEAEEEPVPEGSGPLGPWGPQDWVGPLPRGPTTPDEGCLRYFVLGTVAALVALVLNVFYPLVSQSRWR
Method in brief: (§1)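 Labelled DUBs from HEK293T lysate were NeutrAvidin-enriched, digested with LysC and trypsin, and run by diaPASEF LC-MS/MS. Before that, each 495 µg sample in Tris/CHAPS/IGEPAL buffer with protease inhibitors was treated in triplicate with fragment at 200 µM or vehicle for 3 h, then with Biotin-Ahx-Ub-VS at 0.5 µM final for 1 h. Values are average log2 ratios of fragment over vehicle by unpaired t-test, based on global-median-normalised Spectronaut label-free quantities from proteins with ≥2 unique peptides.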

[2] = biological target: T2, USP22 (UniProt Q9UPT9)
T2 sequence (whole entry): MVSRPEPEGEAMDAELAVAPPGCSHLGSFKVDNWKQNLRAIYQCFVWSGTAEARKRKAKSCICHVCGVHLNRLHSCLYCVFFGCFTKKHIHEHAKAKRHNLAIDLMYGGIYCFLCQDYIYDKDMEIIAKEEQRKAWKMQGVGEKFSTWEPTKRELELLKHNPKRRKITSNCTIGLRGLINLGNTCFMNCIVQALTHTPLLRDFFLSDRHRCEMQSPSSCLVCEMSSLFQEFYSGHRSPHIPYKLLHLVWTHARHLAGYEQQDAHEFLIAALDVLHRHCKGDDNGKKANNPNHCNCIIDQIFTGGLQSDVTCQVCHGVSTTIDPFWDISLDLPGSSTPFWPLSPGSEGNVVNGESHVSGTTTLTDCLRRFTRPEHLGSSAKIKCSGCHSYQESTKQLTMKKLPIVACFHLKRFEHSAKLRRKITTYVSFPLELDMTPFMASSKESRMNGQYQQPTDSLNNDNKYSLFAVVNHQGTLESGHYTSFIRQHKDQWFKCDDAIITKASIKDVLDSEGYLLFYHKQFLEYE
Method in brief: as §1

[3] = biological target: USP24 (UniProt Q9UPU5)
USP24, sequence (Q9UPU5 whole entry): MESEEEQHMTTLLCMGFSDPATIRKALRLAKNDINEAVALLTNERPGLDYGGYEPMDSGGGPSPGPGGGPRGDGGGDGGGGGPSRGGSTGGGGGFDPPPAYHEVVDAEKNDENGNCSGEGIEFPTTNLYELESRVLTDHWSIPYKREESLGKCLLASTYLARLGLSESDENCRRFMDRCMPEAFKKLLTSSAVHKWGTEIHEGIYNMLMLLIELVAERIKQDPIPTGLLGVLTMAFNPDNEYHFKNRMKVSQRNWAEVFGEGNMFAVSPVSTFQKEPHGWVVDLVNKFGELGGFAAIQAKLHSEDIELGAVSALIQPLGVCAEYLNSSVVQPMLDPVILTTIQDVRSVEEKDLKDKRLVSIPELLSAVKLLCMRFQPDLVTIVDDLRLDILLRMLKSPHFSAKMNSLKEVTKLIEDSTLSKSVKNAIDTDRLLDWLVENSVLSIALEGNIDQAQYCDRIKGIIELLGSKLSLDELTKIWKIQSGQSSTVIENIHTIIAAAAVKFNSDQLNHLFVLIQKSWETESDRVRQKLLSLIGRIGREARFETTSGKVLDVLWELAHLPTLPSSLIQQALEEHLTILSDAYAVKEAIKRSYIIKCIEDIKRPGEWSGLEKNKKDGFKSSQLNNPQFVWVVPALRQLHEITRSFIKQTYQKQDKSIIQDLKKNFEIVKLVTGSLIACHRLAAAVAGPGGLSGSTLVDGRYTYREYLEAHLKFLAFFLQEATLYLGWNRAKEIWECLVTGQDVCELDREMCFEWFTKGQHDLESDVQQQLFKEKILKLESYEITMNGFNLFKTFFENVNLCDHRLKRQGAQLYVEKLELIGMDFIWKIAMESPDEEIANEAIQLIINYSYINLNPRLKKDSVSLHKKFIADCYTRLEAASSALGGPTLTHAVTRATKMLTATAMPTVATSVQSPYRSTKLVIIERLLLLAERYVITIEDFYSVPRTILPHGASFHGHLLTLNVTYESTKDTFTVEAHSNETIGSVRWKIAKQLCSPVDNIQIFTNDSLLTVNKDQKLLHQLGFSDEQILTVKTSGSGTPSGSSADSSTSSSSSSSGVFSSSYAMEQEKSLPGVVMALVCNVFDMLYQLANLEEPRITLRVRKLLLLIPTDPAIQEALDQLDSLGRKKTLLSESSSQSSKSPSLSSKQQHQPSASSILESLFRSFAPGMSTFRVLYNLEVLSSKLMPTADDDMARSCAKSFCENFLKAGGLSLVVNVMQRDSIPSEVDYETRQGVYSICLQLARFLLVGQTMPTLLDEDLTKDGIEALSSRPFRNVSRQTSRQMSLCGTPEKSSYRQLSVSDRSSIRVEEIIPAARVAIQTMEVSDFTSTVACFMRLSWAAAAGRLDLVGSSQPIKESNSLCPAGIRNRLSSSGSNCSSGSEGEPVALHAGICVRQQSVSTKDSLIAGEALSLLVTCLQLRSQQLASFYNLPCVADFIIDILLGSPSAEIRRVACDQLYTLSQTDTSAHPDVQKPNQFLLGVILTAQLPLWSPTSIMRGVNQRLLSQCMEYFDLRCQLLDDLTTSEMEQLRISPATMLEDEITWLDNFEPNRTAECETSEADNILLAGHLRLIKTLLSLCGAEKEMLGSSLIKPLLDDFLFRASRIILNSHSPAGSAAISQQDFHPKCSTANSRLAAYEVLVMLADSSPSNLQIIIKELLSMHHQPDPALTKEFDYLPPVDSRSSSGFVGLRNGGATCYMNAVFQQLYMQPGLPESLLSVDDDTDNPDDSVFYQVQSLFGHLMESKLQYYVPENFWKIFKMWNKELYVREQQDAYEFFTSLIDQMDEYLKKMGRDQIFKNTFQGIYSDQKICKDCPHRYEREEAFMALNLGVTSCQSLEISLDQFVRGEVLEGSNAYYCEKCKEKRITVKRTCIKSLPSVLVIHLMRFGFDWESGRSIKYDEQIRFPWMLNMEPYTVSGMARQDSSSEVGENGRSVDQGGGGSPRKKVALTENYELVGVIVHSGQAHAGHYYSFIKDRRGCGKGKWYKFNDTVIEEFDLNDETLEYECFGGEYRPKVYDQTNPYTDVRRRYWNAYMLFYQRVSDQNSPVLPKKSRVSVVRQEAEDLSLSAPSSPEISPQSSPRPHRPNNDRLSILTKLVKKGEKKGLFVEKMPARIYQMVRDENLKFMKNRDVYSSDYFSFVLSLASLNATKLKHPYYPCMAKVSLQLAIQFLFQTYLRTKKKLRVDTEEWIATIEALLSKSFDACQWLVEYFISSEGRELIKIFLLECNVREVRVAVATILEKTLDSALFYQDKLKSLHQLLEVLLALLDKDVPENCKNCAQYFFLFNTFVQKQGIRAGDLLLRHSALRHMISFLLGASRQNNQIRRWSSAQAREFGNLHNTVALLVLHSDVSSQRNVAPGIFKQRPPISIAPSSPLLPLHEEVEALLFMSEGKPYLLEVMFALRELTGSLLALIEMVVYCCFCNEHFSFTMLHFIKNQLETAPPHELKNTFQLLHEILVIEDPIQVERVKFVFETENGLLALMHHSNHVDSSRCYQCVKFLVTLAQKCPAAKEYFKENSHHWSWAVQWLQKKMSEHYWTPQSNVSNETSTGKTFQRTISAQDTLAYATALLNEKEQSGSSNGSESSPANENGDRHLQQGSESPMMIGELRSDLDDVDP
Method in brief: as §1

[4] = biological target: T3, USP25 (UniProt Q9UHP3)
T3 sequence (whole entry): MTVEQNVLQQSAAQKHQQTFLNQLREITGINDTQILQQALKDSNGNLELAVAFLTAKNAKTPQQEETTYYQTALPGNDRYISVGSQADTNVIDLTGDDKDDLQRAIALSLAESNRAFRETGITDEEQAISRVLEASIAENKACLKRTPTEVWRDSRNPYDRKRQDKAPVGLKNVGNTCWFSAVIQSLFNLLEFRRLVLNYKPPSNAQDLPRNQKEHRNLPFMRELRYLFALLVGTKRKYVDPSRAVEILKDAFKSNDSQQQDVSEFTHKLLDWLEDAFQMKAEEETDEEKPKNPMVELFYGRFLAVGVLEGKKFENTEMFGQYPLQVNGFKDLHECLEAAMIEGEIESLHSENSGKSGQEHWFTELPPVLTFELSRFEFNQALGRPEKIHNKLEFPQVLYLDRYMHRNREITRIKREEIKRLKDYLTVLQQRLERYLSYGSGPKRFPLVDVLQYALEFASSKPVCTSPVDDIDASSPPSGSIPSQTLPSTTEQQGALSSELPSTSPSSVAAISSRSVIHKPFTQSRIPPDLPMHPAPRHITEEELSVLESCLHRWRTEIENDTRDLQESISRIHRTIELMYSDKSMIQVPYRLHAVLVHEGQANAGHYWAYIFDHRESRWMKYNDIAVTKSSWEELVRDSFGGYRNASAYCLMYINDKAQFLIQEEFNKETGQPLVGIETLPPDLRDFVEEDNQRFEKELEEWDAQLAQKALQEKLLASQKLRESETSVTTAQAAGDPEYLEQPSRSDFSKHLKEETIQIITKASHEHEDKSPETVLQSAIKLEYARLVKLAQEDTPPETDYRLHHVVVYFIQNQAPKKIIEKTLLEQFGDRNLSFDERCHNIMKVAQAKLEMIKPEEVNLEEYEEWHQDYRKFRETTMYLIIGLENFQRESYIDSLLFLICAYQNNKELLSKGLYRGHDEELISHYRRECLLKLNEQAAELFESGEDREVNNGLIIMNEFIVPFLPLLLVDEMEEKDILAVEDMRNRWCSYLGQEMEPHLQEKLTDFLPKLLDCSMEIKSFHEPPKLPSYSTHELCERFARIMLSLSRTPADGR
Method in brief: as §1

[5] = biological target: T4, USP28 (UniProt Q96RU2)
T4 sequence (whole entry): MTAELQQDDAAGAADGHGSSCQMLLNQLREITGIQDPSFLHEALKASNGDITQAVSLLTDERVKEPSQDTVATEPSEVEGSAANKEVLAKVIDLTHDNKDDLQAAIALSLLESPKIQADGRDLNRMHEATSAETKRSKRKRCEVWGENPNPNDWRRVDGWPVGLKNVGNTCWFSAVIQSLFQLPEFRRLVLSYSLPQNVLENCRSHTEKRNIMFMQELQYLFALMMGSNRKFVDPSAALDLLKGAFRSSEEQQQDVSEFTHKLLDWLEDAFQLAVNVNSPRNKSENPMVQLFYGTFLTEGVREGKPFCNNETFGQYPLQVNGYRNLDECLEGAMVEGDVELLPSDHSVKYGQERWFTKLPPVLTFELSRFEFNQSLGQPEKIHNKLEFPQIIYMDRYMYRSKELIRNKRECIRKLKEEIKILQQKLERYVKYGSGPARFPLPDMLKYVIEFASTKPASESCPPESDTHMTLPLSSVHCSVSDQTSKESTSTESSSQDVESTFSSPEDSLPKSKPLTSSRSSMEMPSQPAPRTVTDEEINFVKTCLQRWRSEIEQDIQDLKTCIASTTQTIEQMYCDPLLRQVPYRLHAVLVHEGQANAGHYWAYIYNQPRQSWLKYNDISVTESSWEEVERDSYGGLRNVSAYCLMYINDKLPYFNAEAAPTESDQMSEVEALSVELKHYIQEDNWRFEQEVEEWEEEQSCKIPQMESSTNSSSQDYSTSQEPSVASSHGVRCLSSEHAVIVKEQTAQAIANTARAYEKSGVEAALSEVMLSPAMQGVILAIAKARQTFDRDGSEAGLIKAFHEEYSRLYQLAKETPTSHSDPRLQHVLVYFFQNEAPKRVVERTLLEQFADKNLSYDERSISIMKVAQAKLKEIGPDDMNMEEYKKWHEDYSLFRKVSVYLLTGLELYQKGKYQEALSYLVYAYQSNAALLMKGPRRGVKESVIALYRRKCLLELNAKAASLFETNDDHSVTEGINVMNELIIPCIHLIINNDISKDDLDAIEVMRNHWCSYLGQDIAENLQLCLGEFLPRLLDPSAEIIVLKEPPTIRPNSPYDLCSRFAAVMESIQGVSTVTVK
Method in brief: as §1

Measured: log2 ratio of Biotin-Ahx-Ub-VS probe labelling

Cc1ccc(N(C(=O)CCl)C2C=CS(=O)(=O)C2)cc1 (stereo not given)
inactive: [1] 0.0392 | [2] 0.0416 | [3] -0.681 | [4] 0.0868 | [5] -0.13
